“And” between values parts separate entries of the source, which are not always exact repeats. Equal values may be shown once. About 83,000 compounds went through this panel and 20% of them were active in at least one assay; those are over-represented in the sample as a whole.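 In brief: 96-well plates, 48 h treatment, single concentration, percent growth endpoint.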 The source made the active and inactive calls.
Tested on: NCI-H322M lung
Assay: NCI-60 one-dose screen, 48 h (100 = growth as untreated, 0 = no growth, -100 = all killed)
Conditions: 10 µM unless noted
Description: Growth inhibition of the NCI-H322M human Non-Small Cell Lung tumor cell line is measured as a screen for anti-cancer activity. Cells are grown in 96 well plates and exposed to the test compound for 48 hours. Compounds are tested at a single concentration, which is 10^-5 M for most compounds. The reported endpoint is percent growth (GI% or GIPRCNT), where numbers from 0 - 100% represent growth inhibition, and numbers from -100% - 0 represent cell death. For example, a value of 40 represents 60% growth inhibition. A value of 0 means no net growth occurred over the course of the experiment. A value of -40 indicates 40% of cells at the beginning of the experiment died by the end of the experiment. A value of -100 means all cells are dead at the end of the experiment.
NCI-60 Human Tumor Cell Lines Screen was performed using the standard one-dose NCI protocol, which is described in more detail at https://dtp.cancer.gov/discovery_development/nci-60/default.htm.
Compounds with GIPRCNT values below 10 were considered active. Activity score was based on GIPRCNT using the following formula: […]
Score is 0 for GIPRCNT values of 100 or above, 50 for GIPRCNT values of 0, and 100 for GIPRCNT values of -100.

**Q.** With `CC(=O)C(N)Cc1ccccc1` (stereo not given) as the molecule, how does the growth read?
**A.** 106% (inactive)

**Q.** With `CN(C)C(=S)SSC(=S)N(C)C` as the molecule, how does the growth read?
**A.** 75.3% (inactive) and 94.9% (inactive)

**Q.** Which growth does the source give for `O=C(O)c1cc([N+](=O)[O-])cc([N+](=O)[O-])c1` here?
**A.** 105% (inactive)

**Q.** How did the growth turn out when `CCCCCCCCCCCCCCCC[N+](C)(C)C` was run?
**A.** -70% (active) and 60.7% (inactive)

**Q.** Which growth does the source give for `CC[C@H](C)[C@H](NC(=O)[C@H]1CCCCN1C)C(=O)N(C)[C@H](CCc1nc(C(=O)N[C@@H](Cc2ccccc2)C[C@H](C)C(=O)O)cs1)C(C)C` here?
**A.** 49.9% (inactive)

**Q.** Which growth does the source give for `C[C@]12CC[C@@H](OC(=O)N(CCCl)N=O)C[C@@H]1CC[C@@H]1[C@@H]2CC[C@]2(C)C(=O)CC[C@@H]12` here?
**A.** 57.5% (inactive)

**Q.** How did the growth turn out when `C#Cc1cccc(Nc2nc(Cl)nc3cc(NC(=O)CF)ccc23)c1` was run?
**A.** 80% (inactive)

**Q.** With `Oc1ccccc1C=NCCN=Cc1ccccc1O.[Fe]` as the molecule, how does the growth read?
**A.** 111% (inactive)

**Q.** How did the growth turn out when `COc1ccc(N)cc1OC` was run?
**A.** 114% (inactive)

**Q.** With `O=[N+]([O-])c1c(Cl)cc(Cl)c([N+](=O)[O-])c1Cl` as the molecule, how does the growth read?
**A.** 119% (inactive)

**Q.** With `C(=NC1CCCCC1)=NC1CCCCC1` as the molecule, how does the growth read?
**A.** 117% (inactive) and 99.1% (inactive)

**Q.** `CCN(CC)CCn1c(=O)n(C)c2ccccc21` was tested. Which growth did it give?
**A.** 106% (inactive)

**Q.** `C=C[Se]CC(=O)/C=C/c1ccccc1` was tested. Which growth did it give?
**A.** 6% (active)

**Q.** With `Cc1ccc(NC2=N[C@]34CC(=O)CC[C@]3(C)[C@H]3CC[C@]5(C)C(=O)CC[C@H]5[C@@H]3C[C@@H]4S2)c(C)c1` as the molecule, how does the growth read?
**A.** 79.5% (inactive)

**Q.** With `O=C/C=C/c1ccco1` as the molecule, how does the growth read?
**A.** 111% (inactive)

**Q.** `CCOC(=O)P(=O)(OCC)OCC` was tested. Which growth did it give?
**A.** 82.6% (inactive)

**Q.** With `CCOP(=O)(OCC)C(=O)N(CC)CC` as the molecule, how does the growth read?
**A.** 105% (inactive)

**Q.** For `O=C(O)CNCP(=O)(O)O`, which growth is on record?
**A.** 106% (inactive)

**Q.** `C[C@@]12CCCc3coc(c31)C(=O)c1cc3c(cc12)C(=O)C1=C(NCCS1(=O)=O)C3=O` was tested. Which growth did it give?
**A.** -6.28% (active)

**Q.** For `CCC1(NC(=O)c2cc(F)c(F)c(F)c2F)C(=O)NC(=O)N(C(C)C)C1=O` (stereo not given), which growth is on record?
**A.** 90.2% (inactive)

**Q.** For `Cn1cc(C(=O)C[n+]2ccccc2)c2ccccc21`, which growth is on record?
**A.** 104% (inactive)

**Q.** With `CC12CCC3C4CCC(=O)C=C4CCC3C1CC1CC(=O)OC12` (stereo not given) as the molecule, how does the growth read?
**A.** 89.9% (inactive)

**Q.** How did the growth turn out when `O=c1c2ccccc2nc(-c2ccccc2Cl)n1-c1nnc(C(F)(F)F)s1` was run?
**A.** 17.6% (inactive)

**Q.** `N[C@@H](CCC(=O)CCl)C(=O)O` was tested. Which growth did it give?
**A.** 98.1% [20 µM] (inactive)

**Q.** Which growth does the source give for `Cc1cc[n+](CCc2ccccc2)cc1` here?
**A.** 96% (inactive) and 96.5% (inactive)

**Q.** `C=CC[PH+](c1ccccc1)c1ccccc1.C=CC[PH+](c1ccccc1)c1ccccc1.[Pt+2].[S-]c1nc2ccccc2[nH]1.[S-]c1nc2ccccc2[nH]1` was tested. Which growth did it give?
**A.** 6.44% (active)

**Q.** `O=[N+]([O-])c1ccc(OCc2ccc(S(=O)(=O)F)c(Cl)c2)c(Cl)c1` was tested. Which growth did it give?
**A.** 116% (inactive)

**Q.** Which growth does the source give for `OCCNC1CCCCC1` here?
**A.** 113% (inactive)

**Q.** Which growth does the source give for `CN1[C@@H](CC(=O)c2ccccc2)CCC[C@H]1CC(=O)c1ccccc1` here?
**A.** 110% (inactive)

**Q.** `CC1OC(=O)C(C(C)C)NC(=O)C(C(C)C)OC(=O)C(C(C)C)NC(=O)C(C)OC(=O)C(C(C)C)NC(=O)C(C(C)C)OC(=O)C(C(C)C)NC(=O)C(C)OC(=O)C(C(C)C)NC(=O)C(C(C)C)OC(=O)C(C(C)C)NC1=O` (stereo not given) was tested. Which growth did it give?
**A.** -3.44% (active)

**Q.** `O=C(O)C(Br)CBr` (stereo not given) was tested. Which growth did it give?
**A.** 92.5% (inactive)

**Q.** For `C[N+]1(CC#CC[N+]2(C)CCCC2)CCCC1`, which growth is on record?
**A.** 99.8% (inactive)

**Q.** With `COC(=O)C12C3C4C1C1C2C3C41NC(=O)c1csc([C@@H](C[C@H](C(C)C)N(C)C(=O)[C@@H](NC(=O)[C@H]2CCCCN2C)C2CC2)OC(C)=O)n1` (stereo not given in full) as the molecule, how does the growth read?
**A.** 38.5% (inactive)

**Q.** How did the growth turn out when `CC[PH+](CC)CC.O=COC1OC([S-])C(OC=O)C(OC=O)C1OC=O.[Au+]` (stereo not given) was run?
**A.** -95.9% (active)

**Q.** How did the growth turn out when `CCCCCCCCCCCCCCCC[n+]1ccccc1` was run?
**A.** 11.4% (inactive) and 40.2% (inactive)

**Q.** Which growth does the source give for `CCCCCCCCCCCCCCCC[N+](C)(C)Cc1ccccc1` here?
**A.** 63.3% (inactive) and 33.8% (inactive)

**Q.** For `O=[P+](O)c1cccnc1`, which growth is on record?
**A.** 94.9% (inactive)

**Q.** `O=S(OO)c1cc(Cl)c(O)c(Cl)c1` (stereo not given) was tested. Which growth did it give?
**A.** 97.7% (inactive)

**Q.** `CN(C)[C@@H]1C(=O)C(C(N)=O)=C(O)[C@@]2(O)C(=O)C3=C(O)c4c(O)ccc(Cl)c4[C@@](C)(O)[C@H]3C[C@@H]12` was tested. Which growth did it give?
**A.** 84.8% (inactive) and 105% (inactive)

**Q.** With `CCC1(CCSC#N)C(=O)NC(=O)NC1=O` as the molecule, how does the growth read?
**A.** 97.9% (inactive)
